# PubChem BioAssay AID1508600 (Functional Genomics Laboratory (NCATS/FGL), 2020)
# Out of some 53,000 sequences screened, about 3,700 (7%) were called active. The full list was thinned out, with actives kept by preference. Values without a mark were called inactive.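 How the source made its calls: active means gene knockdowns whose robust z-score for IL-1 alpha signal is at least 2 or at most -2, so actives lie on both sides; inactive means the rest.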
# Test: Components of the Cytosolic LPS Sensing Pathway: Gene Identification via Genome-wide siRNA Screen;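 further: robust z of the log signal after scaling to non-targeting control siRNA wells of the plate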
# Details: RAW264.7 macrophages, IL-1a HTRF, actives lie on both sides, screened at 100 nM (by protocol), cells primed 5 h with Pam3CSK4 first
# In short: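 IL-1a HTRF of supernatants after 24 hour LipidA transfection of Pam3CSK4-primed (5 hours) RAW264.7 cells, 48h post-siRNA transfection (100 nM). Scores: percent of plate negative-control median, then log-based robust z-score.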
row,Sequence,z-score
1,GGAGGAGAGAACAAAAUGUTT against Itgb1bp2,0.839
2,GGGUAUUCAUGAUGUCUUUTT against Kctd6,1.39
3,GCAGCAGUAAUGAUGGAUCTT against Ncoa3,2.47 (active)
4,GGUGAUGGGCAAGGUGUUCTT against Syvn1,0.25
5,GCCCUUAAAACAUAACCACTT against Fgf9,0.615
6,GGUCCAUGAUUGAAACACGTT against Srpr,0.798
7,GGUCAAGUCACUGGUGACGTT against Fabp3,-1.73
8,CCUACAAACCAGAAGAGGUTT against Akr1c19,0.285
9,CUACUUCGAGAACAUGGGUTT against Tpgs1,-0.749
10,GGUCCUGUUGAGAAUUUAATT against Zdhhc15,0.464
11,GGAGAAGAUUUUCUGUAUCTT against Atp13a5,0.545
12,GCUCUCUGAAAGAGUAUUGTT against Khdrbs2,0.963
13,GGCGAUAGACGAGUAUCAGTT against Aida,0.41
14,GCCGUAGGUUAGAGAAUCGTT against Nxnl1,-0.348
15,CCCAAUAACAUCUUAAGAUTT against Lyn,-0.254
16,GGAACUGAAAUUCAGUUGGTT against Azin1,0.218
17,GGAGAAAGAGAAAAUCGCUTT against Csnk1g2,-0.736
18,GGAUUAUGGUACCAAGCGCTT against Umps,1.21
19,GCCUUUCUCGCUACUUAGUTT against Cltc,2.83 (active)
20,GGAUAAACGGACAGGCCCATT against Socs2,0.282
21,GGAAACGAUGAAGAACAAATT against 4933427D06Rik,-0.714
22,GGAAGAAUAAAGUGCUUUGTT against Chga,2.27 (active)
23,GGCAACCAUUAAAUGUUUATT against Trim59,-0.54

row,Sequence,z-score
1,GGAAUUAUCUGAGCCUGUGTT against Fam193b,-0.0725
2,GGUGUUUAAGGAUGAACAATT against L3mbtl3,0.104
3,GGUUGUUCACUAGGUCACUTT against Creg2,0.591
4,GCGACAUAACUGCAUUCAATT against Kcnh1,2.79 (active)
5,CGUGGUACACUGAAGACUUTT against Mmp1a,2.3 (active)
6,GGUACUCUCAUUAUCUUUCTT against Tlr8,-0.217
7,GGACAAGAUGUUGAGUAUUTT against Plrg1,-2.23 (active)
8,GGAGGAGAAGAAACACCUGTT against Klc1,-1.73
9,GGAAGAAGUAGACCUGUCUTT against Aar2,-2.36 (active)
10,GGACAGAGUUACCUAGGCATT against Ticrr,-2.81 (active)
11,CCAUCUAGUGCUGUAUUUCTT against Rnf215,0.67
12,CGGUCUUCCCGUGGUUCAATT against Gm5114,-0.992
13,GGAUGGAGUUCACAUUUUCTT against Utp11,0.816
14,GGAUUCCUCUAACACAUUUTT against Keg1,2.07 (active)
15,GGAAAGCUUGGACAUUAAGTT against Rps6kc1,-0.0887
16,GGAAAAGAGAAGAAGGCACTT against Taf6,0.654
17,GCUAUUGGUGCUUCAGUCCTT against Rtel1,-0.458
18,GGUUCUGAAGAUGGAGGUUTT against Ttbk2,1.22
19,GGGCAUGGAACAAGAUGUCTT against Nckipsd,-2.43 (active)
20,GGAUGUCUGGAAUGAAACATT against Slc17a4,-3.16 (active)
21,GGUAGAUAACCUGAUUUAUTT against Slc7a6,2.22 (active)
22,GGAAUUCCCAUUGGAAGAATT against Vmn1r232,0.0956
23,CCAUGGAAUCUCCUAUACCTT against C4bp,-0.679

row,Sequence,z-score
1,GGGCAGGGAUGUUUAGAUCTT against Homer2,0.499
2,GGCAGCAGUUAUUGUGGAUTT against Ly6a,0.693
3,GGGACUGAAAUCUAUUUUGTT against Zfp217,2.16 (active)
4,GGUUCUUUCGAGAAUGGACTT against Nod1,-0.145
5,GGCAAAGAAUGCACUUUCUTT against Elapor2,-0.536
6,GGAAAGGACAAGAAAAUUUTT against Strn,-2.03 (active)
7,GGUUAUCGGUUGUACAUAUTT against Chd3,1.03
8,GCUACGUUCAGUUCCAUUGTT against Eddm3b,-0.321
9,GGUGGAGAUUGUUUGUAAATT against Lratd1,1.56
10,GGCCAUGCCUUUGUAUGCUTT against Tbc1d25,-0.155
11,CCCUAGAAGAAUCAAGCUCTT against Prune2,-1.35
12,GGCUAACACUUAAAUUAGCTT against Atoh8,0.00248
13,GGAUGUAACAUUUCUUCAATT against Rmi1,0.567
14,GGAGGAACCUAAUUGAAUGTT against Cmbl,0.183
15,UACCCGAAUGCAGACAGGATT against Raet1a,0.667
16,CCUCUCAGAUUUUCACAUATT against Zfp599,1.36
17,GCAACGAGGUACUGUUUUATT against Rab7b,0.626
18,CGUAUAUCCGGUCAGAAGATT against Cnot4,0.634
19,GGAUGUCAUCAAUGCUAUGTT against Olfr1022,-0.643
20,GGUUAUUCUCAUUUCGGAUTT against Phospho1,1.53
21,GGGUUCCAGUUUGUUUCCUTT against Cnbp,-0.901
22,UAUCACAGACAUGAAAGAATT against Lst1,0.105
23,GCAAAUCCCAUGAACAGCUTT against Nvl,-2.55 (active)
